From PubChem BioAssay
An excerpt weighted towards active compounds, which were near 9.5% of everything screened.
HPGD block – blocks human HPGD enzyme activity. P15428. purified HPGD, NADH fluorescence kinetic, PGE2 substrate. Potency, µM, for the others: top-dose activity change, negative = inhibition, actives largely listed as inhibitors. 4.3% of 150,000 active. AID 894; active = well fitted inhibition curve with a large enough effect, not every such curve was filed as active; inconclusive = small, poorly fitted or top-dose-only effect, or another doubt; inactive = no such curve, though single readings can be large or run the other way
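NADH formation kinetics: reaction with 30 uM PGE2 and 1 mM NAD+ (final), 20 nM enzyme, Tris-HCl pH 8 with Tween 20, after 15 min compound preincubation at room temperature. Fluorescence change, last versus first of five reads.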
Tau ThT inhib – tau fibrillization inhibition (ThT binding) | P10636 | AID 1460 | Potency, µM (top dose mostly 57.4 µM), inactives show at the highest dose activity, negative = inhibition, actives largely listed as inhibitors | 2.1% of 270,000 active | recombinant tau K18 P301L, heparin-induced fibrillization, ThT fluorescence; note: nearly all actives have a fitted effect of over 55% in size
Target sequence (P10636 561-689 P618L limits assumed): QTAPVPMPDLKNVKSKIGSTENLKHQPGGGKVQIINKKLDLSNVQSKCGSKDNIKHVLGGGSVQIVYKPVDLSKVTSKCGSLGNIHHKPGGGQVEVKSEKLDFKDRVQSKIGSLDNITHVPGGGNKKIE
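ThT emission at 510 nm, taken 1 hr after adding 30 uM dye, quantifies aggregates formed when 20 uM heparin acts on human tau K18 P301L for 6 hr at 37 C.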
Tau FP inhib – blocks human tau fibril formation measured by polarization; K18 P301L tau heparin fibrillization, Alexa594 FP, 6 h; 0.39% of 280,000 active; AID 1468; Potency, µM (highest dose often 57.7 µM), for the others: at the highest dose activity, negative = inhibition, usual class: inhibitors; note: nearly all actives have a fitted effect of over 55% in size
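Heparin (20 uM) drove fibril formation of recombinant tau K18 P301L, 15 uM unlabeled with 0.24 uM Alexa 594 label, for 6 hr at 37 C in 100 mM sodium acetate pH 7. Fluorescence polarization (555/632 nm) read 1 hr after 30 uM ThT.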
Tau fluor counter – counter-screen for tau fibril formation inhibitors; tau K18 P301L (four-repeat tau fragment) Alexa594 fluorescence, heparin fibrillization; Potency, µM (series often up to 57.7 µM), without a hit: top-dose activity change, negative = decrease; 0.93% of 280,000 active; AID 1463; note: nearly all actives have a fitted effect of over 55% in size
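Human K18 P301L tau (15 uM unlabeled plus 0.24 uM Alexa 594-labeled, final) in 100 mM sodium acetate pH 7 was mixed with compound and 20 uM heparin and incubated 6 hr at 37 C.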
ALDH1A1 inh – blocks purified human ALDH1A1 activity. P00352. Purified ALDH1A1, NADH fluorescence, propionaldehyde substrate. Potency, µM (highest dose often 75.3 µM), for the others: at the top dose activity, negative = inhibition, usual class: inhibitors. 7.3% of 220,000 active. AID 1030; active = well fitted inhibition curve with a large enough effect, not every such curve was filed as active; inconclusive = small, poorly fitted or top-dose-only effect, or another doubt; inactive = no such curve, though single readings can be large or run the other way;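 note: plate controls were no enzyme wells and a reference inhibitor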
NPSR antagonist – neuropeptide S receptor (human) antagonism, cAMP. Q6W5P4. CHO-NPSR cells, cAMP TR-FRET, antagonist mode. Potency, µM (doses to about 38.3 µM), inactives show at the top dose activity change, negative = inhibition, hits mostly inhibitors. 1% of 220,000 active. AID 1461; note: nearly all actives have a fitted effect of over 50% in size
* hit, by the source's call; ? = inconclusive; / = no result shown; [ ] = dose if it differs, or a comment. Unless noted, calls come from the whole dose curve; as a rule, active = well fitted curve in the direction sought with a large enough effect; inconclusive = small, poorly fitted or top-dose-only effect, or another doubt; inactive = no such curve, though single readings can be large; an effect the other way counts as inactive or inconclusive. Unless noted, % is set by controls: 0 for no effect and ±100 for the full control effect; potency is the fitted concentration of half-maximal effect.

SMILES	HPGD block	Tau ThT inhib	Tau FP inhib	Tau fluor counter	ALDH1A1 inh	NPSR antagonist
COc1ccc(S(=O)(=O)N2CCCN(CC(=O)C(C)(C)C)CC2)cc1	-11%	-5%	-7%	5%	20µM*	-5%[46.1 µM]
O=C(N/N=C/C(Br)=C/c1ccccc1)C(O)c1ccccc1 (stereo not given)	/	-12%	-13%	?	/	0%
CC(=O)Nc1ccc(S(=O)(=O)N2CCN(c3nc(NC4CCCC4)c4ccccc4n3)CC2)cc1	?	-17%	22µM*	14µM*[quencher]	?	?
Cc1ccc2c(CC(=O)Nc3cccc(C(F)(F)F)c3)coc2c1	/	1%	25µM*	?	/	/
CC(C)Oc1ccccc1C1CC(=O)Nc2cc3c(cc21)OCCO3 (stereo not given)	-11%	-13%	-5%	-9%	2%	?
